Assay outcomes: PubChem BioAssay, National Center for Advancing Translational Sciences (NCATS)
The entries come from a sample that favours hits as a whole.
12-LOX inh: ALOX12 (human) lipoxygenase inhibition; Potency, µM (titrated, usually from 108 µM), hits mostly inhibitors; P18054; 1.1% of 580,000 active; purified 12hLO, xylenol orange hydroperoxide absorbance
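Purified human 12hLO (150 nM final) in 25 mM Hepes, 0.01% Triton X-100, pH 7.0 was preincubated 15 min at room temperature with compound. Then 40 uM arachidonic acid was added, 30 min. Hydroperoxide was read by Fe-XO absorbance ratio 573/405 nm.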
VDR inhibitor: blocks the human vitamin D receptor; VDR-SRC2-3 peptide fluorescence polarization, 2 h; P11473; AID 504847; Potency, µM, most hits filed as inhibitors; 0.93% of 400,000 active
Target sequence (P11473 whole entry, looked up): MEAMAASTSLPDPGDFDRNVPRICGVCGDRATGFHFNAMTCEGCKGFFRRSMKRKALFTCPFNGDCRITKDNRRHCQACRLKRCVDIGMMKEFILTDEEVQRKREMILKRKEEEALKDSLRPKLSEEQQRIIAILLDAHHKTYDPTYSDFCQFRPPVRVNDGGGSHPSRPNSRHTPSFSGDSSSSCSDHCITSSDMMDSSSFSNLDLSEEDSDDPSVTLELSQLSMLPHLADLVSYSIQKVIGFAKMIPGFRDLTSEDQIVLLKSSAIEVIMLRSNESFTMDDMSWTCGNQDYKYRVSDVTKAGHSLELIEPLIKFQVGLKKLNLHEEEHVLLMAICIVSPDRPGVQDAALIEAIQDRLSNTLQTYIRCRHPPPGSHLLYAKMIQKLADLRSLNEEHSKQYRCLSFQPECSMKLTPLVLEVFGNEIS
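The screen uses fluorescence polarization to detect compounds that interfere with recruitment of the SRC2-3 coactivator peptide to VDR; plates are read after 2 h at room temperature.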
Sfp PPTase inh: inhibitors of Bacillus subtilis Sfp phosphopantetheinyl transferase. Q9F4F7. Biochemical Sfp PPTase activity, qHTS. Potency, µM, hits mostly inhibitors. 3.5% of 310,000 active;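 also: the enzyme is Sfp with the accession as filed and its product quenches rhodamine fluorescence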
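Fluorescence-quenching assay with 15 nM Sfp, 5 uM rhodamine-CoA and 12.5 uM BHQ-2-labelled ybbR peptide in pH 7.6 Hepes/MgCl2 buffer. Enzyme was pre-incubated with compound for 15 min at room temperature. Rate was taken from the 30-min fluorescence change (525/598 nm).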
G9a block: inhibitors of human histone lysine methyltransferase G9a. Q96KQ7. G9a H3K9 monomethylation, AlphaScreen, 2 h. Potency, µM (series often up to 102 µM), usual class: inhibitors. 8.8% of 350,000 active. AID 504332; also: nearly all actives have a fitted effect of over 75% in size
Target sequence (Q96KQ7 913-1193 limits assumed): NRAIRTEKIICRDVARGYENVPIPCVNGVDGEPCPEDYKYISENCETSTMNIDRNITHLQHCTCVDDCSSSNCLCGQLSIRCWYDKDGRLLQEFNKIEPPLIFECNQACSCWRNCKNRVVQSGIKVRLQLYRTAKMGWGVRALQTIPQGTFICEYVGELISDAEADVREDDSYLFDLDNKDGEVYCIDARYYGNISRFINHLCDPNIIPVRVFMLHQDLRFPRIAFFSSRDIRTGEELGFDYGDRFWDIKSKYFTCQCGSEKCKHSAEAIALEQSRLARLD
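Readings reflect AlphaScreen signal from monomethyl-H3K9 antibody detection. HMT at 20 nM; substrate b-H3K9 500 nM; cofactor SAM 20 uM; 2 h RT reaction; compounds tested as titrations in qHTS with 15 min preincubation.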
GRP78 ERSR act: inducers of ER stress response in human glioma cells | U87-MG GRP78 promoter luciferase reporter, 16 h | Potency, µM, usual class: activators | 0.02% of 420,000 active | AID 602332; also: series mostly up to about 76 µM; nearly all actives have a fitted effect of over 35% in size
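Stably transfected U87-MG glioma cells carrying a GRP78-based luciferase sensor; 16 h compound incubation. Luminescence end-point read 10 min after Bright-Glo addition at room temperature.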
Numbers stand for hits; i = inactive; ? = inconclusive; nt = no result shown; [ ] = dose if it differs, or a comment. Calls follow the shape of the dose curve; as a rule, active = well fitted curve in the direction sought with a large enough effect; inconclusive = small, poorly fitted or top-dose-only effect, or another doubt; inactive = no such curve, though single readings can be large; an effect the other way counts as inactive or inconclusive.

SMILES | 12-LOX inh | VDR inhibitor | Sfp PPTase inh | G9a block | GRP78 ERSR act
CC(N)CCc1ccc(O)cc1 (configuration not stated) | i | nt | nt | nt | nt
C/C=C/C=C/C(=O)Nc1cccc(C2=NOC3(C2)C[C@H](C(N)=O)N(C(=O)CC(c2ccccc2)c2ccccc2)C3)c1 (some centres not stated) | nt | nt | 39.8µM | i[12.7 µM] | nt
CN(Cc1ccccn1)C(=O)CC1C(=O)NCCN1Cc1cccc(Oc2ccccc2)c1 (configuration not stated) | i | i | i | 44.7µM | i
CC(C)NC(=O)c1cccc2c1CCCN2CC(=O)NC(N)=O | i | nt | nt | nt | nt
N#Cc1nc(COc2ccccc2Cl)oc1N1CCCC1 | i | i | i | 7.94µM | i
Cc1ccc(S(=O)(=O)Nc2nc(C)c(NC(=O)Nc3ccc(Cl)cc3Cl)s2)cc1 | 2µM | i | 35µM | ? | i
CCc1nccc(-c2c(-c3ccccc3)ncn2CCN2CCCCC2CO)n1 (configuration not stated) | i | nt | nt | nt | nt
O=C(CCSc1nc(-c2ccc3c(c2)OCO3)cc(C(F)(F)F)n1)NCc1ccco1 | ? | i | 40µM | i | i
CCOc1ccc(C2C(C#N)=C(N)Oc3cc(O)ccc32)cc1OCC (configuration not stated) | i | i | i | i[0.501 µM] | i
C=CCn1c(CSc2ccc(C)cc2)n[nH]c1=S | ? | i | i | 8.9µM | i
CCOC(=O)c1ccc(NC(C)=O)o1 | i | nt | nt | nt | nt
Cc1ccccc1N1CCN(C(=S)c2ccc(-c3cccc([N+](=O)[O-])c3)o2)CC1 | i | i | i | 13µM | i
C[C@@H](NC(=O)Nc1ccc(Cl)cc1)c1onc(-c2ccccc2)c1C(=O)O | i | nt | nt | nt | nt
O=C(O)c1cc(N/N=C2/CC(c3ccccc3)Oc3ccccc32)ccc1Cl (configuration not stated) | ? | i | i | 11µM | i
CC(C)CC(=O)N1CCN(CC2CC=CCC2)CC1 (configuration not stated) | ? | i | i | 6.3µM | i
COc1ccc(-c2nc3cc(NC(=O)c4ccc(C)c([N+](=O)[O-])c4)ccc3o2)cc1OC | i | nt | nt | nt | nt
Fc1ccc(CNC2=NCCNC23CCCCCC3)cc1 | i | nt | nt | nt | nt
O=[N+]([O-])c1ccccc1-c1ccc(/C=N/O)o1 | i | nt | nt | nt | nt
Cc1cccc(-c2noc(-c3ccccc3C(=O)NCc3ccco3)n2)c1 | ? | i | 40µM | ? | i
Cc1nc2ccc(NC(=O)c3cccs3)cc2s1 | i | i | i | i | i
CCOc1ccc(Nc2nc(-c3sc(N)nc3C)cs2)cc1 | i | i | i | 35µM | i
CCOc1ccc(C(=O)NC(=S)N(Cc2ccccc2)Cc2ccccc2)cc1 | ? | i | i | nt | i
Cc1nc(-c2ccc(S(=O)(=O)Nc3ccccc3F)cc2)co1 | i | nt | nt | nt | nt
O=C(O)CCN1C(=O)/C(=C\c2ccc(OCc3ccccc3)c(OCc3ccccc3)c2)SC1=S | i | i | i | 25µM | i
N#C/C(=C/c1cn(CC(=O)O)c2ccccc12)C(=O)NCc1ccccc1 | i | i | i | 56µM | i
SMILES | 12-LOX inh | VDR inhibitor | Sfp PPTase inh | G9a block | GRP78 ERSR act
COC(=O)CSc1nnc(CNc2ccc(Cl)cc2)n1Cc1ccccc1 | i | i | i | 56.2µM | i
CSc1nc(NS(=O)(=O)c2cc(Br)ccc2Br)cc(=O)[nH]1 | ? | i | i | 56.2µM | i
CCn1cc(S(=O)(=O)N2CCN(c3cccc(OC)c3)CC2)cn1 | i | nt | nt | nt | nt
OCCCCC#Cc1c(-c2ccsc2)sc2ccccc12 | i | i | i | i | i
COc1ccccc1-c1n[nH]c(=S)n1N | 14µM | i | 45µM | 13µM | i
Cc1[nH]n(-c2ccccc2)c(=O)c1C=Nc1cccc(F)c1 | i | i | i | 45µM | i
COc1ccc(-c2nnc(C3CCN(S(=O)(=O)c4cccc(Cl)c4)CC3)o2)cc1 | i | i | nt | 11µM | i
Oc1ccccc1C1=Nc2ncnn2C(c2ccc(F)cc2)C1 (configuration not stated) | i | i | i | 25µM | i
O=C(Nc1cccc(Cl)c1)c1ccc2ncsc2c1 | ? | i | i | i | ?
O=C1NC(c2ccccc2)Nc2c1sc(=S)n2-c1ccccc1 (configuration not stated) | 45µM | i | 32µM | 22µM | i
CCc1ccccc1NC(=O)CN1CCN(C(=O)CN(C)Cc2cnn(-c3ccccc3)c2)CC1 | i | nt | nt | nt | nt
N#CCC(=O)Nc1nc(-c2ccc3c(c2)OCCO3)cs1 | i | i | i | i | i
O=[N+]([O-])c1ccc(Cl)c(S(=O)(=O)Nc2ccc(-c3ccc(N4CCOCC4)nn3)cc2)c1 | i | i | nt | ? | i
CCCCCC(=O)Nc1cccc(C2=NOC3(C2)C[C@H](C(N)=O)N(C(=O)COc2ccc(Cl)cc2)C3)c1 (some centres not stated) | i | i | i | i[12.7 µM] | i
Cc1ccccc1NS(=O)(=O)c1ccc(OCC(=O)NCc2ccco2)cc1 | i | i | i | i | i
Cc1ccc(S(=O)(=O)N(C)C)cc1NC(=S)Nc1cccc2ccccc12 | ? | i | i | ? | i
Cc1cccc(-c2cc(C(=O)NCc3ccncc3)c3ccccc3n2)c1 | i | nt | nt | nt | nt
N#CC1=C2SCN(c3ccccc3)CN2C(=O)CC1c1cccs1 (configuration not stated) | ? | ? | 0.794µM | 2.51µM | i
CSc1cccc(NC(=O)c2cc(=O)c(OCc3ccccc3F)co2)c1 | i | nt | nt | nt | nt
Fc1ccc(-c2csc3[n+]2CCS3)cc1 | i | i | i | i | i
COc1ccc(/C=N/c2sc3c(c2C#N)CCN(Cc2ccccc2)C3)c(O)c1 | nt | nt | i | i | nt
O=C(NCCCNC(=O)C1CCCCC1)C1CCCCC1 | i | nt | nt | nt | nt
Cc1oc(=O)c(NC(=O)c2ccc(Cl)cc2)cc1C(=O)c1ccccc1 | ? | 25µM | 8.9µM | nt | i
CC(=O)Nc1cc(-c2nc3ccc(C)cc3o2)ccc1Cl | i | nt | nt | nt | nt
Cc1onc(-c2ccccc2)c1C(=O)N/N=C/c1ccc(O)c([N+](=O)[O-])c1 | i | i | i | i | i
SMILES | 12-LOX inh | VDR inhibitor | Sfp PPTase inh | G9a block | GRP78 ERSR act
OCCC#Cc1c(-c2ccsc2)sc2ccccc12 | ? | i | i | 11µM | i
Cc1nc2c(ccc3c(C)c(C)[nH]c32)s1 | 28µM | nt | nt | nt | nt
COc1cc(OC)cc(-c2nnc(Sc3ccc(C=O)cc3[N+](=O)[O-])o2)c1 | nt | nt | i | 25µM | nt
CCN1C(=O)C2(CCN(C(=O)COC)CC2)c2ccccc21 | i | nt | nt | nt | nt
O=[N+]([O-])c1ccc(NN=C2CCCCC2)c([N+](=O)[O-])c1 | ? | i | nt | nt | i
O=C(Nc1ccc(OC(F)(F)F)cc1)N1CCOC[C@H](Oc2ccccc2)C1 | i | nt | nt | nt | nt
